DAX1 inh-1 – DAX1 (NR0B1) inhibitors, primary screen, cell-based, HEK293, Gal4-DAX1, luciferase luminescence | Nuclear receptor subfamily 0 group B member 1 (Homo sapiens), P51843 | HEK293 Gal4-DAX1 luciferase reporter | inhibition, % at 6.75 µM | actives 0.99% (n = 340,000) | AID 504766, 2011;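 active means inhibition above the mean over all tested compounds plus 3 SD, cut at about 4.2% in these data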;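 further: 0% = DAX1-transfected cells with DMSO and 100% = empty-vector control cells with DMSO; inhibition shows as a rise in luminescence from relieved DAX1 repression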
Target sequence (P51843 207-470 limits assumed): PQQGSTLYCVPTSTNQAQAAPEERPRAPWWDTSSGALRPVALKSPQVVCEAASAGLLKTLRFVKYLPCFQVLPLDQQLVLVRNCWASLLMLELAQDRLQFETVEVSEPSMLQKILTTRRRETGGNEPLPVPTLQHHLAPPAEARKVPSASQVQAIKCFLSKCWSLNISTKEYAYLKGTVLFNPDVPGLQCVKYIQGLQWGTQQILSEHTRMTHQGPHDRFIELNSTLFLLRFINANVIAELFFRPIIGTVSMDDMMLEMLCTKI
hcDAF12 agonist – H. contortus DAF-12 nuclear receptor activators, primary screen, cell-based, luminescence, HEK293, lit1-tk-luc reporter | HEK293 hcDAF-12 lit1-tk-luc reporter; 0% DMSO, 100% Δ7-dafachronic acid | activation, % at 6.8 µM | actives 1.4% (n = 370,000);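 active means activation above the mean of all tested compounds plus 3 SD, cut at about 5.5% in these data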;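 further: 100% = response to 3 µM Δ7-dafachronic acid high control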
DAX1 inh-2 – DAX1 (NR0B1) inhibitors on StAR promoter, primary screen, cell-based, luminescence, SF-1 (NR5A1), full-length DAX-1; HEK293T StAR-luciferase reporter, SF-1/DAX-1 repression relief; inhibition, % at 6.8 µM; actives 1.1% (n = 370,000); AID 652010, 2013;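 active means inhibition above the mean over all tested compounds plus 3 SD, cut at about 3.6% in these data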;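 further: 0% = DAX-1 cells with DMSO and 100% = cells lacking DAX-1 with DMSO; higher inhibition means more luminescence from relief of DAX-1 repression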
SMARCA2 act – SMARCA2 (BRM) function activators, primary screen, cell-based, luminescence, high throughput. MG213 cells, MMTV-luciferase reporter, dexamethasone, overnight. activation, % at 9.1 µM. actives 1% (n = 370,000). AID 652017, 2013; in the data active means activation above about 7.8%;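 further: 0% = vehicle wells and 100% = reference activator wells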
hgDAF-12 ag – H. glycines DAF-12 receptor agonists, primary screen, cell-based, luminescence, HEK293, GAL4 fusion, UAS-luciferase | HEK293 GAL4-hgDAF12 UAS-luciferase reporter, agonist luminescence; normalized to butyrate control | AID 687014, 2013 | actives 1.8% (n = 370,000) | activation, % at 6.8 µM | Nuclear hormone receptor DAF-12 (Heterodera glycines), GAL4 fusion;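 active means activation above a cutoff set at the mean of all screened compounds plus 3 SD, cut at about 10% in these data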;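 further: 0% = DMSO wells and 100% = sodium butyrate wells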
ssDAF-12 act – S. stercoralis DAF-12 nuclear receptor activators, primary screen, cell-based, luminescence, HEK293, GRIP1 co-expression, lit1-tk-luc; Nuclear hormone receptor DAF-12 (Strongyloides stercoralis); HEK293 ssDAF-12/GRIP1 lit1-tk-luc reporter; % of 3 µM dafachronic acid response; activation, % at 6.8 µM; actives 1% (n = 370,000); AID 652126, 2013;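 active means activation above the mean over all tested compounds plus 3 SD, cut at about 0.9% in these data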;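 further: 0% = DMSO-only wells and 100% = 3 µM delta7-dafachronic acid wells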
LXRb hcDAF ctr – LXR agonists, Gal4 luciferase reporter, confirmation, counter-screen for hcDAF-12 agonist project, cell-based, luminescence, HEK293, H. contortus campaign | shares compounds with hcDAF12 agonist | HEK293 Gal4-LXR tk-luc reporter, 24 h; normalized: DMSO 0%, positive control 100% | activation, % at 6.8 µM | 3,400 tested, under 10 active;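 active means mean percent activation of the reporter above a cutoff set as the average over tested compounds plus their standard deviation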
hcDAF12 ag – H. contortus DAF-12 receptor agonists, confirmation, cell-based, luminescence, HEK293, lit1-tk-luc, triplicate | shares compounds with hcDAF12 agonist | HEK293 hcDAF-12 lit1-tk-luc reporter; % of Δ7-dafachronic acid response | activation, % at 6.8 µM | actives 61% (n = 3,400) | AID 743032, 2013;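 active means mean activation across triplicate tests above the threshold derived from the earlier primary screen, cut at about 5.5% in these data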;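 further: 0% = DMSO only wells and 100% = 3 µM Δ7-dafachronic acid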
hgDAF12 ag – H. glycines DAF-12 receptor agonists, confirmation, cell-based, luminescence, HEK293, GAL4-LBD fusion; shares compounds with hgDAF-12 ag; HEK293 GAL4-hgDAF12 luciferase reporter, agonist mode; percent of butyrate response; activation, % at 6.8 µM; actives 80% (n = 3,300);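 active means mean activation over triplicate wells above the hit cutoff derived from the earlier primary screen, cut at about 11% in these data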;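 further: 0% = DMSO low control and 100% = 2 mM sodium butyrate high control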
LXR ag 2 – LXR agonists, Gal4 luciferase reporter, confirmation, counter-screen for hgDAF-12 agonist project, cell-based, luminescence, HEK293, H. glycines campaign | shares compounds with hgDAF-12 ag | 24 h | activation, % at 6.8 µM | 3,300 tested, under 10 active;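 active means mean activation of the triplicate above a set limit carried over from the primary screen, none filed active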
Numbers without * were called inactive; · = not tested or not shown. A selection: hits, their analogues and other compounds. The true share with any hit is near 4.8%.

SMILES	DAX1 inh-1	hcDAF12 agonist	DAX1 inh-2	SMARCA2 act	hgDAF-12 ag	ssDAF-12 act	LXRb hcDAF ctr	hcDAF12 ag	hgDAF12 ag	LXR ag 2
C[C@H](NC(=O)C1CC(=O)N(c2ccc3c(c2)OCCO3)C1)C(=O)NC1CCCC1 (stereo not given in full)	0	0	0	-2	0	0	·	·	·	·
Nc1ccn(-c2ccccc2)c(=O)c1	1	-1	1	0	2	-1	·	·	·	·
CCOC(=O)c1c(C)oc2c1c(C=NCc1ccccn1)c(O)c1ccccc12	0	2	-1	-1	-3	-1	·	·	·	·
c1ccc2c(c1)CCN(c1nc3cc4c(cc3s1)OCO4)C2	3	8.8*	4.2*	0	14*	2.2*	2	8.1*	19*	1
Cc1ccc(NC(=O)c2ncn(CC(=O)N[C@H](CO)Cc3c[nH]c4ccccc34)n2)cc1C	-1	0	1	-1	0	-1	·	·	·	·
CCOc1ccc(NC(=O)CSc2nnc(N)s2)c([N+](=O)[O-])c1	2	-1	0	3	-3	-2	·	·	·	·
O=C(O)C(=O)/C(=C\c1ccccc1)c1ccc2ccccc2n1	3	19*	4.5*	8	17*	3.3*	1	16*	22*	1
O=C(Nc1cc2ccccc2oc1=O)c1ccccc1	·	11*	2	2	15*	0	1	9.2*	5	1
COc1cccc(OCC(=O)NNC(=O)CCc2ccccc2)c1	-1	-1	1	-4	1	0	·	·	·	·
O=C(NC(=S)Nc1nc2c(s1)CCCC2)c1ccc(C(=O)c2ccccc2)cc1	-1	2	0	-1	0	-1	·	·	·	·
Cc1ccc2nc(NC(=O)c3ccccc3F)sc2c1	-1	13*	2	3	19*	1.6*	2	15*	20*	1
COC(=O)Nc1ccccc1C(=O)N1CCC(O)(c2ccc(Cl)cc2)CC1	0	-1	-1	1	1	0	·	·	·	·
Cc1scc(C(=O)N/N=C/c2ccc(Cl)s2)c1C	6.2*	8.2*	3	2	14*	0	1	6	15*	1
Cc1cc(NC(=O)c2cc3cccc([N+](=O)[O-])c3[nH]2)ccc1F	9.7*	7.7*	2	0	14*	0	1	7.1*	13*	1
COc1ccc2nc(NC(=O)c3ccccc3F)sc2c1	2	6.9*	3	5	16*	0	2	6.2*	21*	1
OC(c1ccc(F)cc1)c1nc(-c2cc3ccccc3o2)cs1 (stereo not given)	·	6.6*	3.9*	1	15*	1.2*	1	4	14*	0

High-throughput results deposited in PubChem BioAssay by The Scripps Research Institute Molecular Screening Center.
